The full list was thinned out, with hits kept by preference.
FAK blocker: blocks human focal adhesion kinase activity; Q05397; biochemical FAK kinase activity assay; inhibition, %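 (tested at 7 µM)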; 97,000 compounds, 0.84% hits; AID 727; in the data active = inhibition above about 19%;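 note: 0% = DMSO and 100% = reference compound high control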
PTK2B oligo ant: Pyk2 (human) oligomerization antagonism; Q14289; z-score (the deposit names both 25 µM and 10 µM); 99,000 compounds, 0.83% hits; Q293 cells, Pyk2 FERM NanoBiT luminescence; stronger effect = lower value;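 active = Z-score of -3 or lower, scaled per plate to the spread of control and sample wells; inactive = z-score above -3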;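 note: negative z-score means lost luminescence so less FERM oligomerization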
Target sequence (Q14289 whole entry, looked up): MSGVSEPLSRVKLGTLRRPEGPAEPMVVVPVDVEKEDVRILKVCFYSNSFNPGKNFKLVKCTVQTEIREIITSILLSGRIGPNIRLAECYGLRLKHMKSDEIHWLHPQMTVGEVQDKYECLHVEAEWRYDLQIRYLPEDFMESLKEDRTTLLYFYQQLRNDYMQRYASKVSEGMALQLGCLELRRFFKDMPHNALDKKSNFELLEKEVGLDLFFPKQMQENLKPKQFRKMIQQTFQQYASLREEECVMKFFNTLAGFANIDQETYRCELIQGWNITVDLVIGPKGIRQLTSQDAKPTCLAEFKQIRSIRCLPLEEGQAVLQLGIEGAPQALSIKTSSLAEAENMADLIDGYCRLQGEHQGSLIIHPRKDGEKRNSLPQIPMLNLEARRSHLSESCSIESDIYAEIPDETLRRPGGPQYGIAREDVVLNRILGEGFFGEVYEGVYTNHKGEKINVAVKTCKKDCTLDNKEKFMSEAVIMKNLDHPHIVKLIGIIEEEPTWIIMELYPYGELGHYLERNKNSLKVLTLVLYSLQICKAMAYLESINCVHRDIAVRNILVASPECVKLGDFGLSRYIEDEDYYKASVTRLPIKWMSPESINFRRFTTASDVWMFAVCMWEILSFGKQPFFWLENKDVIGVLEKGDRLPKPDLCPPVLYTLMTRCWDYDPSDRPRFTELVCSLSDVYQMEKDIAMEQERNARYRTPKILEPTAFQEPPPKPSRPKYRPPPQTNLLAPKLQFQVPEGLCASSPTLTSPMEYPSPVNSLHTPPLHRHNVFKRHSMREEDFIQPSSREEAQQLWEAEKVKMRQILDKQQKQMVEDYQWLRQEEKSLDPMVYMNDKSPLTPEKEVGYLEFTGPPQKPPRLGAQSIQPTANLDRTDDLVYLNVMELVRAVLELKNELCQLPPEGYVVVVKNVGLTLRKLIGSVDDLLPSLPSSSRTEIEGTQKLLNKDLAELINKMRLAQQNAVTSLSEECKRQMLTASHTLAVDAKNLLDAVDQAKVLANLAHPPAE
Mac1 fbg enh: increases human CD11b/CD18 adhesion to fibrinogen | K562 CD11b/CD18 adhesion to fibrinogen, ATPlite luminescence | activation, % at 10 µM | 93,000 compounds, 0.07% hits | AID 1499;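 active = 10 µM primary screen giving 50% or more activity, confirmed by 40% or more on retest at that dose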
hDAT+cocaine: human DAT dopamine uptake with cocaine, either direction | Q01959 | LLC-PK1 hDAT cells, [14C]-dopamine uptake with cocaine IC80; actives deviate in either direction | B-score at 10 µM | 110,000 compounds, 1.3% hits;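 active = Z score or B-score, a plate-position-corrected score, falls beyond the plate's 99.7% confidence bounds, in either direction; inactive = both scores lie inside the 99.7% bounds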;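 note: scored against the spread of the other compound wells on the same plate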
D1 mod: allosteric modulators of human D1 dopamine receptor; P21728; B-score at 10 µM; 58,000 compounds, 5.9% hits; HEK293 D1, CRE-luciferase, dopamine EC30 potentiation; actives deviate in either direction;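 active = luminescence count or its row- and column-corrected plate score outside the 99.7% band of the plate's sample wells, on either side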
CD11b adhes inh: inhibitors of human CD11b/CD18 binding to fibrinogen; P05107+P11215; K562 CD11b/CD18 adhesion to fibrinogen, ATPlite luminescence; Mn2+ added to activate the integrin; inhibition, % at 10 µM; 93,000 compounds, 0.54% hits; AID 1497;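 active = primary inhibition of 50% or more at 10 µM, then 40% or more on retest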
* = called active by the depositor; / = not tested or not shown.

SMILES	FAK blocker	PTK2B oligo ant	Mac1 fbg enh	hDAT+cocaine	D1 mod	CD11b adhes inh
O=C(c1cnn2c(C(F)(F)F)cc(-c3ccco3)nc12)N1CCCc2ccccc21	-1	-0.61	-4	1.9*	0.23	6
O=C(O)C1=C[C@H](C2CC2)C[C@H](OCCCCO)O1	/	/	/	-0.26	/	/
CCCCCn1c(NC2CCCCC2)nc2c1c(=O)[nH]c(=O)n2C	/	/	/	2.9*	5.7*	/
O=C1CC(c2ccncc2)c2cc3c(cc2N1)OCCO3 (configuration not stated)	0	-0.15	0	0.011	1.1	-2
O=C(/C=C\Nc1cccc(F)c1)c1ccc2c(c1)OCO2	1	-0.54	-6	1.7	-6.9*	80
O=S(=O)(c1cc(-c2nnc(-c3ccc(Br)cc3)o2)ccc1Br)N1CCCCCC1	-1	1.4	/	3.3*	/	/
Cc1ccc2c(c1)N(CC(=O)NCCc1c[nH]c3ccccc13)C(=O)CO2	-5	-0.72	-5	0.29	0.52	-4
C[C@H]1C=C(C(=O)NC2CC2)O[C@@H](OCc2ccc(CO)cc2)C1	/	/	/	-0.012	/	/
O=C(OC1C[C@@H]2CC3C[C@H](C1)N2CC3=O)c1c[nH]c2ccccc12 (some centres not stated)	/	/	/	-0.071	/	/
O=C(NC1CCCCC1)C(c1ccc2ncccc2c1)N(Cc1ccccc1)C(=O)c1ccc2c(c1)OCCO2 (configuration not stated)	-4	-1.9	5	1.1	/	-6
COc1ccc(Br)cc1-c1noc(-c2ccccc2)n1	-3	-1.2	-5	0.13	0.97	0
CC(=O)c1cccc(NC(=O)c2nccnc2C(=O)O)c1	2	-0.94	-2	-0.58	-3.5*	-7
Cc1ccc2c(c1)c(N=NC(N)=S)c(O)n2Cc1ccccc1	/	0.83	/	/	/	/
CCOC(=O)c1nn(-c2ccc(F)cc2)c(-c2ccccc2)c1C(=O)c1ccccc1	8	-3.1*	/	-1.3	/	/
Cc1cc(C)c2c(n1)nn1c(N3CCN(c4ccccc4)CC3)cc(C)nc21	5	-1.3	0	0.27	-4.1*	-5
O=S1(=O)C=C(Sc2nc3ccccc3s2)c2ccccc21	/	/	2	-0.63	-3.7*	-10
CC1CCCC(NC(=O)COC(=O)c2sc3ccccc3c2Cl)C1C (configuration not stated)	/	/	35	/	/	10
CCOC(=O)c1[nH]c2ccccc2c1NC(=O)C1CCCC1	/	/	/	-0.37	6.9*	/
CCCCNC(=O)CSc1nc2cc3c(cc2c(=O)n1CCCN(CC)CC)OCO3	/	-0.08	2	1.1	0.11	-39
CCN(CC)S(=O)(=O)c1ccc(C)c(C)c1	1	0.35	-2	-0.89	/	-47
CCCCCn1c(=O)[nH]c2cc(C(=O)NCCCN(CC)CC)ccc2c1=O	-3	-0.97	-2	-3.7*	-0.11	1
Cc1sc2ncnc(NCC(C)(C)N3CCOCC3)c2c1C	-2	1.2	-5	-0.35	/	68*
C/C(=N\OC(=O)c1ccc(Cl)cc1)c1nccs1	0	0.06	/	-2.8*	/	/
CC1Cc2ccccc2N1C(=O)CSC1=NCCS1 (configuration not stated)	-1	-0.15	1	0.11	0.48	-2
COC(=O)c1ccc(CC(=O)c2ccc(O)cc2O)o1	-10	-0.89	-2	-0.38	-2.2*	-5
SMILES	FAK blocker	PTK2B oligo ant	Mac1 fbg enh	hDAT+cocaine	D1 mod	CD11b adhes inh
CCC1(COC(NC(=O)c2cccnc2)(C(F)(F)F)C(F)(F)F)COC1	-3	1.2	-4	0.62	-7*	-10
Cc1occc1-c1nnc(SCC(=O)c2cc3ccccc3oc2=O)o1	-4	0.04	3	0.059	-0.95	-11
O=C(NCc1nc2ccccc2[nH]1)C1=C[C@H](c2ccc(C(F)(F)F)cc2)C[C@H](OCCCCO)O1	/	/	/	0.97	/	/
CCCCCn1c(=O)[nH]c2cc(C(=O)NCCN3CCOCC3)ccc2c1=O	-8	-1.1	/	/	-0.0024	/
C=CCc1ccccc1OCC(CN1CCCCC1)OC(C)=O (configuration not stated)	3	0.01	-5	-0.31	-4.5*	-16
Cc1cc2cc(C(c3nnnn3Cc3ccco3)N3CCc4ccccc4C3)c(=O)[nH]c2cc1C (configuration not stated)	7	-0.89	0	3.9*	0.07	-13
Nc1nc(N)nc(-c2ccccc2)n1	4	/	-3	-0.54	0.98	-9
COc1ccc(Oc2c(C)oc3c(CN(C)C)c(O)ccc3c2=O)cc1	-10	0.46	-3	-0.021	/	-29
CC(C)C(NC(=O)COc1ccc2ccccc2c1)C(=O)N/N=C/C=C/c1ccccc1 (configuration not stated)	2	1.1	5	0.26	/	-4
CCOc1cccc(C(=O)Nc2ccccc2N2CCN(C(=O)C(C)C)CC2)c1	2	0.1	-4	-9.1*	-0.28	4
CC1(C)Cc2c(sc3ncn4nc(-c5ccco5)nc4c23)CO1	33*	0.05	/	/	5.9*	/
Cc1ccc(-c2nc3ccccc3[nH]2)s1	3	-0.63	-3	1.5	-2.1	11
Cc1ccc(C(=O)Nc2ccccc2N2CCN(C(=O)C(C)C)CC2)cc1	0	-0.76	4	0.45	0.19	-8
CCOC(=O)C(NC(C)=O)(Nc1ccc(S(=O)(=O)Nc2cc(C)on2)cc1)C(F)(F)F (configuration not stated)	4	2.3	/	-0.61	/	/
Cc1ccc(N=C/C(C(=O)C(F)(F)F)=C(\O)c2ccco2)cc1Cl	/	/	-3	/	/	28
C=COCCNC(=O)Nc1ccc(Cl)cc1Cl	0	-0.75	7	-0.029	0.012	-7
O=C(CSc1nnc(Cc2ccccc2)o1)N1CCc2ccccc21	1	-0.09	0	0.5	-1.5	-1
CCC(C)(C(=O)NC1CCCC1)N(Cc1ccco1)C(=O)c1ccccn1 (configuration not stated)	-4	1.4	/	0.87	-0.79	/
Cc1ccc(C2CN(C)C3(C(=O)Nc4ccccc43)C23COc2ccccc2C3=O)cc1 (configuration not stated)	-2	-3.6*	/	/	/	/
Cc1ccccc1Cn1ccc(NC(=O)c2cnn3c(C(F)(F)F)cc(-c4ccco4)nc23)n1	4	-1.8	34	1.4	-4.4*	-39
C/C(=N/O)c1ccccn1	/	/	/	-4.6*	/	/
CSC1=C(C#N)C(c2ccc(Cl)cc2)C2=C(CC(C)(C)CC2=O)N1 (configuration not stated)	/	-3.1*	-4	1.6	/	-13
CCOC(=O)c1sc(NC(=O)CSc2nnc3c4ccccc4n(CC)c3n2)nc1C	/	/	/	/	-0.45	/
Cc1ccc2nc3c(cc(C#N)c(=O)n3CC3CCCO3)c(=O)n2c1 (configuration not stated)	/	/	-6	0.39	-3.6*	-13
Cc1cccc(NC(=O)CCNS(=O)(=O)c2cccc3nsnc23)c1	/	-0.33	2	1.8*	0.63	-15

Screening data as filed in PubChem BioAssay.
